Assay results reported in PubChem BioAssay (EPA / NIEHS).
Inconclusive results are not listed. The source made the active and inactive calls. How the source made its calls, unless noted: active means hit-call score of the fitted dose curve at least 0.9, where 1 is the maximum; inconclusive means response in the unintended direction; inactive means score below 0.9.

Tests used:
[1] = ATG_TCF_b_cat_CIS: Attagene CIS-FACTORIAL HepG2 Assay for human T-Cell-Factor with beta-catenin (TCF/b-cat) (AID 2282965; active means hit-call score of the fitted dose curve at least 0.9, where 1 is the maximum; inactive means score below 0.9); settings: HepG2 TCF/beta-catenin cis-reporter transcription, actives raise or lower the signal
Summary of the method: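 Endogenous transcription factor activity is captured through cis-promoter reporter constructs transiently introduced into human HepG2 liver cells. Induced reporter mRNA is measured after 24 h and fitted bidirectionally relative to DMSO.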

[2] = ATG_TAL_CIS: Attagene CIS-FACTORIAL HepG2 Assay for human TAL Basal Promoter (AID 2282966; active means hit-call score of the fitted dose curve at least 0.9, where 1 is the maximum; inactive means score below 0.9;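 further: background control endpoint measuring basal TAL promoter reporter mRNA not a specific factor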); settings: HepG2 Attagene cis-factorial TAL promoter reporter; actives raise or lower the signal
Summary of the method: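 Steps: transfect HepG2 with multiple reporter transcription units; dose 24 h; isolate RNA, reverse-transcribe, PCR-amplify, label with 6-FAM, digest with HpaI; resolve by capillary electrophoresis. Bidirectional fitting against DMSO baseline.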

[3] = ATG_TGFb_CIS: Attagene CIS-FACTORIAL HepG2 Assay for human Transforming Growth Factor (TGF) (AID 2282967; active means hit-call score of the fitted dose curve at least 0.9, where 1 is the maximum; inactive means score below 0.9); settings: HepG2 Attagene CIS TGFb reporter, mRNA transcription; actives raise or lower the signal
Summary of the method: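 Liver HepG2 line, cis-factorial reporter panel, 24 h dosing. Quantitation: RT-PCR products labeled with 6-FAM, cut with HpaI, resolved by capillary electrophoresis; DMSO-referenced bidirectional analysis.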

[4] = ATG_VDRE_CIS: Attagene CIS-FACTORIAL HepG2 Assay for human Vitamin D Receptor Element (VDRE) (AID 2282968; active means hit-call score of the fitted dose curve at least 0.9, where 1 is the maximum; inactive means score below 0.9); settings: HepG2 VDRE cis-reporter transcription, actives raise or lower the signal
Summary of the method: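 In transiently transfected HepG2 liver cells, gain or loss of reporter mRNA after 24 h exposure is scored relative to DMSO, using fluorescence detection by capillary electrophoresis of RT-PCR products.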

[5] = target: Estrogen receptor (Homo sapiens) (UniProt P03372); assay: ATG_ERa_TRANS: Attagene TRANS-FACTORIAL HepG2 Assay for human Estrogen Receptor alpha (ERa) (AID 2282970); settings: HepG2 Attagene TRANS ERa GAL4 reporter, mRNA
Summary of the method: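 Multiplexed cell-based reporter format in HepG2: chimeric ERa-Gal4 protein drives GAL4-UAS reporter transcription. Fluorescent reporter mRNA quantified by capillary electrophoresis 24 hours after dosing; endpoint fitted as signal gain against DMSO.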

[6] = target: X-box-binding protein 1 (Homo sapiens) (UniProt P17861); assay: ATG_Xbp1_CIS: Attagene CIS-FACTORIAL HepG2 Assay for human X-box Binding Protein 1 (XBP1) (AID 2282972; active means hit-call score of the fitted dose curve at least 0.9, where 1 is the maximum; inactive means score below 0.9); settings: HepG2 XBP1 cis-element reporter, Attagene multiplex; actives raise or lower the signal
Summary of the method: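 After a 24-hour chemical exposure of HepG2 cells carrying cis-regulated reporters, reporter mRNA levels are assessed. Quantification uses RT-PCR, 6-FAM labelling and capillary electrophoresis. Gain- or loss-of-signal is fitted against DMSO.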

[7] = ATG_Hpa5_TRANS: Attagene TRANS-FACTORIAL HepG2 Assay for human GAL4-Hpa5 Hepatocyte Transcription Factor Basal Promoter (AID 2282975); settings: HepG2 Attagene GAL4-Hpa5 transcription reporter;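 further: hits are increases in reporter mRNA over DMSO baseline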
Summary of the method: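 Basal-promoter GAL4 background control within the HepG2 trans-factorial panel of transiently transfected reporter units. Reporter mRNA is measured 24 h after dosing by RT-PCR and capillary electrophoresis, fitted for gain of signal versus DMSO.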

[8] = target: Oxysterols receptor LXR-alpha (Homo sapiens) (UniProt Q13133); assay: ATG_LXRa_TRANS: Attagene TRANS-FACTORIAL HepG2 Assay for human Liver X Receptor alpha (LXRa) (AID 2282980); settings: HepG2 Attagene TRANS reporter, LXRa transactivation
Summary of the method: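 In this multiplexed TRANS system, compounds act on HepG2 cells carrying GAL4-UAS reporter units and a receptor-GAL4 fusion for 24 h. Induced reporter RNA is amplified, fluorescently labelled and sized by capillary electrophoresis, with DMSO as baseline.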

[9] = target: Oxysterols receptor LXR-beta (Homo sapiens) (UniProt P55055); assay: ATG_LXRb_TRANS: Attagene TRANS-FACTORIAL HepG2 Assay for human Liver X Receptor beta (LXRb) (AID 2282981); settings: HepG2 Attagene TRANS GAL4-LXRb reporter, mRNA
Summary of the method: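 Cells: HepG2, transiently transfected with GAL4-UAS reporter units plus LXRb-Gal4 fusion. Treatment: 24 h. Detection: reporter mRNA by RT-PCR, 6-FAM labelling, HpaI digestion, capillary electrophoresis.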

[10] = ATG_M_06_TRANS: Attagene TRANS-FACTORIAL HepG2 Assay for M06 Transcription Factor (Internal Marker) (AID 2282983); settings: HepG2 Attagene TRANS M06 internal marker reporter;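 further: reporter transcript level by RT-PCR then capillary electrophoresis fluorescence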
Summary of the method: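 Internal-marker background readout from a multiplexed TRANS reporter system in HepG2; 24 h dosing; mRNA induction quantified by RT-PCR plus capillary electrophoresis fluorescence; DMSO as negative control and baseline.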

[11] = target: Nuclear receptor subfamily 4 group A member 2 (Homo sapiens) (UniProt P43354); assay: ATG_NURR1_TRANS: Attagene TRANS-FACTORIAL HepG2 Assay for human Nuclear Receptor Related Protein 1 (NURR1) (AID 2282985); settings: HepG2 Attagene TRANS reporter, mRNA readout
Summary of the method: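 Cells: HepG2, transiently transfected. Exposure: 24 h. Detection: fluorescence of labelled RT-PCR products separated by capillary electrophoresis; upward fit versus DMSO.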

[12] = target: Transcriptional activator Myb (Homo sapiens) (UniProt P10242); assay: ATG_Myb_CIS: Attagene CIS-FACTORIAL HepG2 Assay for human Myeloblastosis (Myb) Proto-Oncogene Transcription Factor (AID 2282986; active means hit-call score of the fitted dose curve at least 0.9, where 1 is the maximum; inactive means score below 0.9); settings: HepG2 Attagene CIS-FACTORIAL Myb reporter transcription; actives raise or lower the signal
Summary of the method: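 Reporter mRNA is quantified by RT-PCR and capillary electrophoresis 24 h after dosing HepG2 cells transfected with cis-regulated reporter units, which track endogenous transcription factor activity. Gain and loss of signal are fitted versus DMSO baseline.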

[13] = target: Nuclear respiratory factor 1 (Homo sapiens) (UniProt Q16656); assay: ATG_NRF1_CIS: Attagene CIS-FACTORIAL HepG2 Assay for human Nuclear Respiratory Factor 1 (NRF1) Orphan Gene (AID 2282987; active means hit-call score of the fitted dose curve at least 0.9, where 1 is the maximum; inactive means score below 0.9); settings: HepG2 NRF1 cis-element reporter, Attagene multiplex; actives raise or lower the signal
Summary of the method: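 Endogenous NRF1-driven reporter transcription in transfected HepG2 cells after 24 h treatment. Readout: RT-PCR products, 6-FAM labelled and resolved by capillary electrophoresis; changes fitted both directions relative to DMSO.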

[14] = target: Nuclear receptor subfamily 1 group I member 3 (Homo sapiens) (UniProt Q14994); assay: ATG_CAR_TRANS: Attagene TRANS-FACTORIAL HepG2 Assay for human Constitutive Androstane Receptor (CAR) (AID 2282969); settings: HepG2 Attagene TRANS-FACTORIAL CAR reporter;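 further: activators raise reporter mRNA above DMSO so AC50 marks induction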
Summary of the method: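 Readout is reporter mRNA induction, quantified by fluorescent primer extension and capillary electrophoresis after RT-PCR. Cells were HepG2 transiently carrying chimeric NR-Gal4 constructs with GAL4-UAS reporters, treated for 24 h; activity scored upward from DMSO.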

[15] = ATG_M_32_TRANS: Attagene TRANS-FACTORIAL HepG2 Assay for M32 Transcription Factor (Internal Marker) (AID 2282984); settings: HepG2 Attagene TRANS M32 internal marker reporter
Summary of the method: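 Using transiently transfected HepG2 cells exposed to test chemicals for 24 h, reporter transcripts are converted to labelled cDNA fragments and quantified by capillary electrophoresis. DMSO defines the activity baseline.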

[16] = target: Androgen receptor (Homo sapiens) (UniProt P10275); assay: ATG_AR_TRANS: Attagene TRANS-FACTORIAL HepG2 Assay for human Androgen Receptor (AR) (AID 2282973); settings: HepG2 Attagene TRANS-FACTORIAL AR reporter transcription
Summary of the method: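 Chimeric nuclear receptor–Gal4 activity was assessed in human HepG2 hepatocytes after 24 h chemical dosing. Induced reporter mRNA was detected via labelled RT-PCR fragments on capillary electrophoresis, and gain of signal was analysed against DMSO.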

[17] = ATG_M_19_TRANS: Attagene TRANS-FACTORIAL HepG2 Assay for M19 Transcription Factor (Internal Marker) (AID 2282974); settings: HepG2 Attagene TRANS-FACTORIAL M19 internal marker reporter
Summary of the method: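 Background-control readout: after 24 h chemical exposure of transfected HepG2 carrying GAL4-driven reporter units, RNA was reverse-transcribed, amplified, fluorescently labeled and sized by capillary electrophoresis; gain-of-signal fit against DMSO.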

[18] = target: Bile acid receptor (Homo sapiens) (UniProt Q96RI1); assay: ATG_FXR_TRANS: Attagene TRANS-FACTORIAL HepG2 Assay for Farnesoid X Receptor (FXR) (AID 2282979); settings: HepG2 Attagene TRANS FXR-GAL4 reporter transcription;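 further: hits raise reporter mRNA above DMSO so AC50 marks FXR activation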
Summary of the method: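 After 24 h chemical treatment of transfected HepG2 cells, GAL4-UAS reporter transcripts driven by an exogenous FXR-GAL4 fusion were measured by RT-PCR and capillary electrophoresis. Increases over DMSO were fitted.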

Measured: AC50

Sequence of Oxysterols receptor LXR-beta (Homo sapiens) (P55055 whole entry, looked up, the tested form may be a part): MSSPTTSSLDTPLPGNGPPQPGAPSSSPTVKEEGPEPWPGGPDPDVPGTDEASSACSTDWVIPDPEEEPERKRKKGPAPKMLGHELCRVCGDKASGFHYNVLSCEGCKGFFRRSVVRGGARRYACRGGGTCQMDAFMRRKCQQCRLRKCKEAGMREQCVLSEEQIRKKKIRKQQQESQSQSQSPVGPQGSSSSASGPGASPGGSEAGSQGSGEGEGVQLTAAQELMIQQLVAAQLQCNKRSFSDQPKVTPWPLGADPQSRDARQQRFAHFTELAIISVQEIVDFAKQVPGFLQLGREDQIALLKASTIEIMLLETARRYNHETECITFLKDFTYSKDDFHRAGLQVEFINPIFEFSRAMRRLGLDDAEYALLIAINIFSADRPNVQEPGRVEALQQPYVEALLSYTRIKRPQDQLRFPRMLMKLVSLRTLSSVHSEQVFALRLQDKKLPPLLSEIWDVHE
Sequence of Oxysterols receptor LXR-alpha (Homo sapiens) (Q13133 whole entry, looked up, the tested form may be a part): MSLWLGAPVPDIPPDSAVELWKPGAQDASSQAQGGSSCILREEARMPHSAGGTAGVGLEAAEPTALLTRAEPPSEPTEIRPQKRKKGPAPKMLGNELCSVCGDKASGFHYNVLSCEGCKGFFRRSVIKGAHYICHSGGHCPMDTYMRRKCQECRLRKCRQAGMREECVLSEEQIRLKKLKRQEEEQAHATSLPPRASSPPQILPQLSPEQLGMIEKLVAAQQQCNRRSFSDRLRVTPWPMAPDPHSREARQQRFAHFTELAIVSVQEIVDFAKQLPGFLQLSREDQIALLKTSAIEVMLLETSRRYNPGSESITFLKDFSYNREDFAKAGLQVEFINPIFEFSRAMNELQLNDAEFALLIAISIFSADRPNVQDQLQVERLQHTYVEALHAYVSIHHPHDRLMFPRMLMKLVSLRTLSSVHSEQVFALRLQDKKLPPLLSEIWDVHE
Sequence of Estrogen receptor (Homo sapiens) (P03372 whole entry, looked up, the tested form may be a part): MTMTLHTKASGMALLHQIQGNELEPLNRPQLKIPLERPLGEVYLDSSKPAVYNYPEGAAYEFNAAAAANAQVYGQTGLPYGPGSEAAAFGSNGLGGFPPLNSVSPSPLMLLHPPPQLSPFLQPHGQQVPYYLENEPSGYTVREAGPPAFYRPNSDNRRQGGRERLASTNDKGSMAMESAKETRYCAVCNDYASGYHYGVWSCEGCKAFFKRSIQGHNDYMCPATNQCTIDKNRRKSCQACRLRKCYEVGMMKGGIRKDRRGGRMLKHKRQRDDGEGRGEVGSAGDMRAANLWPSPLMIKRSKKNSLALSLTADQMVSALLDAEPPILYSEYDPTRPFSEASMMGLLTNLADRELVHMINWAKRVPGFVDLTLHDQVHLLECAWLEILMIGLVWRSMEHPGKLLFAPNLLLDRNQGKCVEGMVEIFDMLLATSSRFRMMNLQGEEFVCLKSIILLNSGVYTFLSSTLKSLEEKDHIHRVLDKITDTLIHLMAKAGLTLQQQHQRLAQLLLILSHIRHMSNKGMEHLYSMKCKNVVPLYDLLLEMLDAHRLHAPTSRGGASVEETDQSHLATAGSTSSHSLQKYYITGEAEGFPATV
Sequence of X-box-binding protein 1 (Homo sapiens) (P17861 whole entry, looked up): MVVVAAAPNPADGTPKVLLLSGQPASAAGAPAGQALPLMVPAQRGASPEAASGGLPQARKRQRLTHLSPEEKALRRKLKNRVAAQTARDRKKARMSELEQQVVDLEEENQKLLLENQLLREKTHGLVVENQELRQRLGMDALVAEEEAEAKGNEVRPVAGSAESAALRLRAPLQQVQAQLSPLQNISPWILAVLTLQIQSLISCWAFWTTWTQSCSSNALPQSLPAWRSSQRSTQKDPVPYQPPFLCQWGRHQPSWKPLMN
Sequence of Nuclear receptor subfamily 1 group I member 3 (Homo sapiens) (Q14994 whole entry, looked up, the tested form may be a part): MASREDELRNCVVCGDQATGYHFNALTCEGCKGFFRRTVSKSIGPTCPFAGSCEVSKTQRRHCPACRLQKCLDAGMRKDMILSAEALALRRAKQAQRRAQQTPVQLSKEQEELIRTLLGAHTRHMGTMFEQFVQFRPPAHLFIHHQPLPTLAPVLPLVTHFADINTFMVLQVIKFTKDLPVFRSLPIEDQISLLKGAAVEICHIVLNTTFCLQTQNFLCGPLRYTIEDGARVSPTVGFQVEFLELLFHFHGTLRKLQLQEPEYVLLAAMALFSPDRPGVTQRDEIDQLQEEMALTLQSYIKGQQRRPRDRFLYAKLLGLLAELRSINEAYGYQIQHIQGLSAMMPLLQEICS
Sequence of Androgen receptor (Homo sapiens) (P10275 whole entry, looked up, the tested form may be a part): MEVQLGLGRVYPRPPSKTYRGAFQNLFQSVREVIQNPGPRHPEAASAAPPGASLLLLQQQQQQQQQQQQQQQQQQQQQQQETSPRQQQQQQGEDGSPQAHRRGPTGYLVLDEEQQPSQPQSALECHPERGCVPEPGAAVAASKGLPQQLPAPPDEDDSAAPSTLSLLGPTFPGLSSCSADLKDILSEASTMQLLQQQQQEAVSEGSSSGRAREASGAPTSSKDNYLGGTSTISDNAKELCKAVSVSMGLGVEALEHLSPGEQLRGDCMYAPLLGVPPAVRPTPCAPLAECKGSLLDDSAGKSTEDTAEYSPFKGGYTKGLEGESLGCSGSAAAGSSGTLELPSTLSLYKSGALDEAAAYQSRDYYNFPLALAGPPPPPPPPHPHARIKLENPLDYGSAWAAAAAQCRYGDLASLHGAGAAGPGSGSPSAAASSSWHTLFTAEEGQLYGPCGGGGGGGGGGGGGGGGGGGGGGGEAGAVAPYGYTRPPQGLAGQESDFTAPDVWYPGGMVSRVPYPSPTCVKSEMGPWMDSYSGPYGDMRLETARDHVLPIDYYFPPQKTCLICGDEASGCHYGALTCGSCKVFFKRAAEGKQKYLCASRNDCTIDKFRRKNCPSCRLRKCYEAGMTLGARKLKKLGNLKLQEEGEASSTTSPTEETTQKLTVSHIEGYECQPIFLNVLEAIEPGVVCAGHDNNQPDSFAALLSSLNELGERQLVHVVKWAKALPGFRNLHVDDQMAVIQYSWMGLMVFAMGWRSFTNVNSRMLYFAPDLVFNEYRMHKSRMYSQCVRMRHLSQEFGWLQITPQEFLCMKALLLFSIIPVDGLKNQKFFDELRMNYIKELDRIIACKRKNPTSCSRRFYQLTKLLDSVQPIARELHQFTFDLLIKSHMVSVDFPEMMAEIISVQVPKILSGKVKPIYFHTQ
Sequence of Nuclear respiratory factor 1 (Homo sapiens) (Q16656 whole entry, looked up): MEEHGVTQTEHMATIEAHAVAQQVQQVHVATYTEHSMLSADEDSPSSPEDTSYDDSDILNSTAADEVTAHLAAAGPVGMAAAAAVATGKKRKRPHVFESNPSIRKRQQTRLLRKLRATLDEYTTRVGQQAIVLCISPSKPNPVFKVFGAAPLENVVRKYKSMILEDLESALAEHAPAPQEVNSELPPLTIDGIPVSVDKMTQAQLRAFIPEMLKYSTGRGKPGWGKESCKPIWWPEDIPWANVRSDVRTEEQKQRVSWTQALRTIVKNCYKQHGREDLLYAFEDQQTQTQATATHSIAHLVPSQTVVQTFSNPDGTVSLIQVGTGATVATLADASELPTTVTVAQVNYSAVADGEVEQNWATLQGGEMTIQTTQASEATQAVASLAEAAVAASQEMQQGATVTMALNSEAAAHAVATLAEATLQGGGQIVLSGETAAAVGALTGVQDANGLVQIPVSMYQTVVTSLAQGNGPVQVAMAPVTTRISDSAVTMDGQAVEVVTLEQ
Sequence of Nuclear receptor subfamily 4 group A member 2 (Homo sapiens) (P43354 whole entry, looked up): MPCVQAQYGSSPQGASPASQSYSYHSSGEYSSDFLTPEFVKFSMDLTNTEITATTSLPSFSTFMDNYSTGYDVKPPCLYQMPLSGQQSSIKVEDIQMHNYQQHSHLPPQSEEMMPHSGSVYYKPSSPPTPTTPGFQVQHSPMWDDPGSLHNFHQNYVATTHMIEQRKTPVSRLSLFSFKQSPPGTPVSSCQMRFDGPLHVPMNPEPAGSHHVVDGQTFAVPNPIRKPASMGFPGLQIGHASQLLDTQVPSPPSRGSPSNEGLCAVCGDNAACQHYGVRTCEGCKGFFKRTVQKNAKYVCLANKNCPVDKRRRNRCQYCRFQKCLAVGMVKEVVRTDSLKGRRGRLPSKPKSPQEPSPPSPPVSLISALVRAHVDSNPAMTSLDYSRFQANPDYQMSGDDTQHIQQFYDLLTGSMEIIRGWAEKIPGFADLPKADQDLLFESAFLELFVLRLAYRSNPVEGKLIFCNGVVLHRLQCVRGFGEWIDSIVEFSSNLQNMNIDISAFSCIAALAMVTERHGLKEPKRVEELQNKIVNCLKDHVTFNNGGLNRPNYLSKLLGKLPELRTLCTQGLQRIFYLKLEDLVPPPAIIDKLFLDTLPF
Sequence of Transcriptional activator Myb (Homo sapiens) (P10242 whole entry, looked up): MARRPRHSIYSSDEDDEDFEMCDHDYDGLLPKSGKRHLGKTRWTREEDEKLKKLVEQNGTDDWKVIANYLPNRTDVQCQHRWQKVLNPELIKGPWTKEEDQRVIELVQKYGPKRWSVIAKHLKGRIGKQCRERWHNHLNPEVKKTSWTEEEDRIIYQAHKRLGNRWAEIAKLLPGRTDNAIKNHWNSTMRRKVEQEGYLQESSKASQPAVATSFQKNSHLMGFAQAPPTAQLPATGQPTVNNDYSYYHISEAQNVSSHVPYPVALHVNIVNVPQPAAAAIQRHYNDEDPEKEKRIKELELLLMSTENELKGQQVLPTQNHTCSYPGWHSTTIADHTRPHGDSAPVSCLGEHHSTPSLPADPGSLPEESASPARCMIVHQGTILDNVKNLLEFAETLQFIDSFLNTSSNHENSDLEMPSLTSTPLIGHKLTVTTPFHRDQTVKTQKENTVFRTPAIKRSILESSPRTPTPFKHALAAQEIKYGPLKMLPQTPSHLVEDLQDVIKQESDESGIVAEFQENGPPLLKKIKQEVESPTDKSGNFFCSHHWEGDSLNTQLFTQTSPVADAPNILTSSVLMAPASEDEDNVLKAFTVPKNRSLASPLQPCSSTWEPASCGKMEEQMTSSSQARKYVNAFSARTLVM

COP(=O)(OC)O/C(C)=C/C(=O)N(C)C
inactive: [1] | [2] | [3] | [4] | [5] | [6] | [7] | [8] | [9] | [10] | [11] | [12] | [13]

O=C(Nc1ccccc1-c1ccc(Cl)cc1)c1cccnc1Cl
active: [4] 13.7 µM
inactive: [1] | [2] | [3] | [14] | [5] | [6] | [7] | [9] | [10] | [15] | [11] | [13]

Clc1cccc(C(Cl)(Cl)Cl)n1
inactive: [2] | [3] | [5] | [6] | [16] | [17] | [7] | [18] | [8] | [9] | [10] | [15] | [13]

O=P(O)(O)CCCl
inactive: [2] | [3] | [4] | [5] | [6] | [18] | [8] | [9] | [10] | [15] | [11] | [12] | [13]

COc1ccc(-c2ccccc2)cc1NNC(=O)OC(C)C
active: [4] 7.63 µM | [6] 50 µM
inactive: [2] | [3] | [5] | [16] | [9] | [10] | [11] | [13]

Cc1cnc(C2=NC(C)(C(C)C)C(=O)N2)c(C(=O)O)c1 (stereo not given)
active: [4] 50 µM
inactive: [2] | [3] | [5] | [6] | [17] | [8] | [9] | [13]

CCOP(=O)(OCC)Oc1nc(Cl)c(Cl)cc1Cl
inactive: [2] | [3] | [6] | [16] | [17] | [7] | [8] | [9] | [10] | [15] | [11] | [12] | [13]
active: [4] 39.2 µM | [5] 50 µM

COC(=O)c1c(C(F)F)nc(C(F)(F)F)c(C2=NCCS2)c1CC(C)C
inactive: [2] | [3] | [14] | [6] | [17] | [7] | [8] | [9] | [10] | [15] | [11] | [12] | [13]
active: [4] 0.879 µM | [5] 19.6 µM

CCCCC(O)(Cn1cncn1)c1ccc(Cl)cc1Cl (stereo not given)
active: [4] 23.6 µM | [5] 16.9 µM
inactive: [2] | [3] | [14] | [6] | [10] | [11] | [13]
